Data taken from PubChem BioAssay (NCI).
Values joined by “and” are separate entries in the source; they are usually repeats but may differ in a detail not shown here. Identical values can stand only once. Compounds without any hit were thinned out: in the full panel of roughly 83,000, 20% have a hit.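 96-well plates, one dose, 48 hours. Percent growth reported; active if below 10.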 A number with no mark means an inactive call. Active and inactive are the calls of the source.

The molecules below were run on MDA-MB-468 breast (assay: NCI-60 one-dose screen, 48 h (100 = growth as untreated, 0 = no growth, -100 = all killed)). Settings: 10 µM unless noted.
Work on `COC(=O)c1ccc2c(c1)nc(-c1ccc(O)c(OC)c1)n2-c1cc(C(C)(C)C)[nH]n1` yielded a growth of 104%. `CNC(=O)c1cc(Oc2ccc(NC(=O)Nc3ccc(Cl)c(C(F)(F)F)c3)c(F)c2)ccn1` was tested, and the growth was -49.1% (active). Work on `c1ccc(CNc2c3ccccc3nc3ccccc23)cc1` yielded a growth of 19.4%. With `O=C(/C=C/c1cccc(B(O)O)c1)c1cccc(B(O)O)c1` the growth was -84.9% (active). `COc1ccc(Nc2ncnc3c2c(SC)nn3-c2ccccc2)cc1` gave a growth of 69.2%. `Cc1cc(Cl)c2c(N(C)C)cccc2n1` showed a growth of 77.4%. With `Cc1ccc(-c2nc(SCc3nc4cc(Cl)c(Cl)cc4[nH]3)[nH]c(=O)c2C#N)cc1` the growth was 116%. With `CCN(CC)CCCN1C(=O)c2c(c(C)c3c(oc4ccc(O)cc43)c2C)C1=O` the growth was 75.7%. For `COc1cc(/C=C/C(=O)c2ccccc2)ccc1Oc1nc(NCCO)nc(N2CCOCC2)n1`, the growth was 103%. With `COc1ccccc1NC(=O)OCC#CCOC(=O)Nc1ccccc1OC` the growth was 92.6% and 89.9%. For `O=c1nc(Nc2cccc(Cl)c2)oc2cc(Cl)oc(=O)c12`, the growth was 75.1%. For `CCN1C(=O)N(CC)C2SC(N/N=C/C=C/c3ccccc3OC)=NC21` (stereo not given), the growth was 36.8%. `N#C/C(=C\c1ccc(-c2ccc(Br)cc2)o1)c1nc(-c2ccco2)cs1` was tested, and the growth was -26.8% (active). For `COc1cc2c(c(OC)c1OC)-c1ccc(N)c(=O)cc1[C@@H](NC(C)=O)CC2`, the growth was 0.226% (active). With `O=C(O)c1ccc([N+](=O)[O-])cc1S(=O)(=O)O` the growth was 98.6%.
